# ClpP mod – qHTS Assay for Activators of ClpP; purified B. subtilis ClpP, FRET peptide cleavage, 20 min; Potency, µM (series often up to 57.5 µM), inactives show top-dose activity change, negative = active; ATP-dependent Clp protease proteolytic subunit (Bacillus subtilis (strain 168)), P80244; actives 1.9% (n = 340,000); active = well fitted falling curve with a large enough effect; inconclusive = small, poorly fitted or top-dose-only effect; inactive = no such curve, though single readings can be large or run the other way; also: potency is read from the fitted curve at half-maximal effect; the source files actives as falling curves though it sought activators and does not explain the sign; nearly all actives have a fitted effect of over 65% in size
# Target sequence (P80244 whole entry, looked up): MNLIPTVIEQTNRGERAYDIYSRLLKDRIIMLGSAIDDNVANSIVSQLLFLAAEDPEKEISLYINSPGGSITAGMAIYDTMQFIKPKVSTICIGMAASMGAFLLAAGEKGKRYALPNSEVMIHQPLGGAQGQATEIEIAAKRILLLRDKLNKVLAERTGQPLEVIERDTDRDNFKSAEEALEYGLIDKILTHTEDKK
#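 Purified B. subtilis ClpP, 10 microg/mL final in Tris/HCl pH8 with KCl, BSA, glycerol and Tween-20, cleaved an Abz/nitrotyrosine-quenched decapeptide. Fluorescence (ex 320, em 430) was read at 0 and 20 min at room temperature. Delta was normalized to 5.8 microM ADEP and DMSO/no-enzyme controls.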
# IL1B secr inh – qHTS for Inhibitors of Inflammasome Signaling: IL-1-beta AlphaLISA Primary Screen | THP-1 LPS/ATP IL-1B secretion, AlphaLISA, 16 h; stronger effect = lower value | activity change, % at 57.5 µM | actives 4.7% (n = 360,000); in the data active = activity change below about -50%; inconclusive = mostly about -30% to -49%; also: % is scaled to controls: 0 for no effect and ±100 for the full control effect
#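 Secreted IL-1B measured by AlphaLISA bead assay after 16 h compound exposure of THP-1 cells; compounds (final up to 57.5 uM) added 1 h before LPS (250 ng/mL) and ATP (1.25 mM) stimulation; lower signal means less secretion.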
# D3 antag – qHTS of D3 Dopamine Receptor Antagonist: qHTS. D(3) dopamine receptor (Homo sapiens), P35462. D3R cells, DiscoveRx beta-arrestin luminescence, antagonist mode; stronger effect = lower value. max response, negative = inhibition, %. actives 2.5% (n = 360,000); in the data active = max response below about -50%; inconclusive = no clear call, values can overlap the other calls; also: % is scaled to controls: 0 for no effect and ±100 for the full control effect
#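 Cells expressing the human receptor were seeded at 1500 cells/well, incubated overnight at 37 degrees C in 5% CO2, then exposed to library compounds with dopamine controls for 90 minutes at 37 degrees C before luminescent detection.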
# TDP1 cell CPT – qHTS for Inhibitors of human tyrosyl-DNA phosphodiesterase 1 (TDP1): qHTS in cells in presence of CPT. chicken DT40 Tdp1-/-;hTDP1 cells + 20 nM CPT, ATP luminescence, 48 h. Potency, µM (top dose mostly 46.2 µM), for the others: at the top dose activity change, negative = growth inhibition, usual class: inhibitors. actives 12% (n = 420,000); also: potency is read from the fitted curve at half-maximal effect; % is scaled to controls: 0 for no effect and ±100 for the full control effect; nearly all actives have a fitted effect of over 55% in size
#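 Chicken DT40 Tdp1-/- cells complemented with human TDP1, 400 cells/well, exposed to compounds plus 20 nM camptothecin for at least 48 h at 37 C; viability read as ATP content by CellTiter-Glo luminescence.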
# DT40 TDP1 no CPT – qHTS for Inhibitors of human tyrosyl-DNA phosphodiesterase 1 (TDP1): qHTS in cells in absence of CPT. DT40 Tdp1-/- hTDP1 cells, no CPT, ATP luminescence, 48 h. Potency, µM (series often up to 46.2 µM), inactives show at the top dose activity change, negative = growth inhibition, actives largely listed as inhibitors. AID 686978, 2013. actives 15% (n = 420,000); also: potency is read from the fitted curve at half-maximal effect; % is scaled to controls: 0 for no effect and ±100 for the full control effect; nearly all actives have a fitted effect of over 55% in size
#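 Camptothecin absent (DMSO only). Human TDP1-complemented DT40 knockout cells, 400 cells/well, 37 °C for minimum 48 hr; ATP measured via CellTiter-Glo, 30 min dark incubation, luminescence.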
# DRD3 agonist – qHTS of D3 Dopamine Receptor Agonist: qHTS. D(3) dopamine receptor (Homo sapiens), P35462. actives 0.58% (n = 410,000). D3R DiscoveRx beta-arrestin cells, luminescence, 90 min. AID 652048, 2013. max activation, %; in the data active = max activation above about 30%; also: 0% is about no effect
#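 Agonist-mode cell screen: cells plated at 1500/well and incubated overnight at 37 °C, then exposed to library compounds for 90 min at 37 °C. Detection reagent was added for 30–60 min at room temperature, and luminescence was read.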
# * hit, by the source's call; ? = inconclusive; / = not tested or not shown. Only some compounds are listed: those with a hit (about 21% of all), similar ones and a draw of the others. Unless noted, calls follow the shape of the dose curve; as a rule, active = well fitted inhibition curve with a large enough effect; inconclusive = small, poorly fitted or top-dose-only effect; inactive = flat fitted curve, though single readings scatter.
SMILES,ClpP mod,IL1B secr inh,D3 antag,TDP1 cell CPT,DT40 TDP1 no CPT,DRD3 agonist
O=C(NC(=S)Nc1ccc(CN2CCOCC2)cc1)c1ccc([N+](=O)[O-])cc1Cl,/,1,-78*,1%,26µM*,-16
COc1cccc(C(=O)Nc2ccccc2OC(F)(F)F)c1,2%,?,15,-3%,8%,3
CCOC(=O)c1c(C)oc2nc(C)nc(NCCc3ccc(OCC)cc3)c12,0%,/,/,6.5µM*,5.2µM*,11
O=P(CCCCCCCCCP(=O)(c1ccccc1)c1ccccc1)(c1ccccc1)c1ccccc1,-1%,-104*,3,7.3µM*,8.2µM*,0
COc1cc([N+](=O)[O-])ccc1NC(=O)c1cccc(NC(=O)C(C)C)c1,/,/,-11,?,29µM*,1
COC(=O)c1cc(=O)n(Cc2ccc3c(c2)OCO3)c(=Nc2ccccc2)s1,1%,12,-8,12%,?,-3
COc1ncc2nc(-c3cccs3)c(=O)n(Cc3ccc(F)cc3)c2n1,/,/,/,-18%,-6%,/
CCOCCCNC(=O)C(c1ccc(C)cc1)N(Cc1ccc2c(c1)OCO2)C(=O)c1ccc(NC(C)=O)cc1 (configuration not stated),1%,/,/,15µM*,?,20
COc1ccc(N(C(=O)Cn2nnc(-c3ccc(F)cc3)n2)C(C)C(=O)NC2CCCC2)cc1OC (configuration not stated),-1%,27,1,7%,0%,-27
Cc1ccc(-c2noc(C3CCCN(C(=O)c4cccc(F)c4)C3)n2)cc1 (configuration not stated),0%,-5,-6,?,29µM*,5
CCCCCCCN1C2=NCCN2c2ccccc21,2%,-55*,1,12µM*,18µM*,1
CCc1ncc(CN2CCCC(C(=O)Nc3cccc(-c4cccc(C)c4)c3)C2)cn1 (configuration not stated),-2%,-7,5,?,?,2
Cc1cccc(NC(=S)NC2CC3CCCC(C2)N3Cc2ccco2)c1 (configuration not stated),-1%,-16,-61*,?,-13%,-21
Cc1ccc(-n2c(C)cc(C(=O)COc3cccnc3[N+](=O)[O-])c2C)cc1,0%,-3,0,18µM*,10µM*,-23
COc1ccc(CCCc2n[nH]c(=S)n2C)cc1C,0%,-3,11,-29%,-12%,0
O=c1[nH]c2ccccc2nc1/C=C/c1ccc(O)cc1,/,-76*,15,?,15µM*,5
O=C(NCc1ccccc1)c1nn(-c2ccccc2)nc1CO,32µM*,/,/,-28%,?,8
O=C(Nc1ccc(Cl)c(C(F)(F)F)c1)[C@@H]1CC=C[C@@H]2CCN(Cc3ccc(Cl)c(Cl)c3)C(=O)[C@@H]21,-4%,-1,2,?,?,0
CCNC(=O)[C@H]1O[C@H](n2cnc3c(N)nc(NCCc4ccc(CCC(=O)O)cc4)nc32)[C@@H](O)[C@@H]1O,/,/,/,0%,?,/
Cc1nnc(SCc2cccc(Oc3ccccc3)c2)n1N,3.2µM*,-5,-3,-1%,-9%,0
COc1ccc(CCNC(=O)CCc2c(C)nc3c(c(C)nn3-c3ccccc3)c2C)c(OC)c1,?,/,/,23µM*,16µM*,-2

# Screens as filed in PubChem.
